Results reported in PubChem BioAssay AID1645882 (National Center for Advancing Translational Sciences (NCATS), 2021).
Values joined by “and” are separate entries in the source; they are usually repeats but may differ in a detail not shown here. Equal values may be shown once. Screen size: about 16,000 compounds; about 120 (0.75%) were called active. Another 4% or so got no clear call; they are omitted. Calls follow the shape of the dose curve; as a rule, active = well fitted inhibition curve with a large enough effect; inconclusive = small, poorly fitted or top-dose-only effect; inactive = no such curve, though single readings can be large or run the other way. Only a selection was taken, and actives are over-represented in it overall. The source holds several records for some structures; these can differ, active in one and inactive in another.

target: Rap guanine nucleotide exchange factor 3 (Homo sapiens) (UniProt O95398); experiment: Validation qHTS for antagonist of cAMP-regulated guanine nucleotide exchange factor 3 (EPAC1); conditions: EPAC1 Rap1B-BODIPY-GDP exchange, fluorescence; series mostly up to 150 µM; activity change, negative = inhibition: at the top concentration; also: nearly all actives have a fitted effect of over 75% in size
Summary of the method: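 EPAC1 (100 nM) mixed with 250 nM RAP1B-BODIPY-GDP and 50 uM GDP; compounds in concentration series, 5 min at room temperature. Fluorescence (ex 480/em 540 nm) read every 5 min for 30 min; normalized to ATA control and DMSO.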
Potency is read from the fitted curve at half-maximal effect.

Rap guanine nucleotide exchange factor 3 (Homo sapiens), sequence (O95398 whole entry, looked up): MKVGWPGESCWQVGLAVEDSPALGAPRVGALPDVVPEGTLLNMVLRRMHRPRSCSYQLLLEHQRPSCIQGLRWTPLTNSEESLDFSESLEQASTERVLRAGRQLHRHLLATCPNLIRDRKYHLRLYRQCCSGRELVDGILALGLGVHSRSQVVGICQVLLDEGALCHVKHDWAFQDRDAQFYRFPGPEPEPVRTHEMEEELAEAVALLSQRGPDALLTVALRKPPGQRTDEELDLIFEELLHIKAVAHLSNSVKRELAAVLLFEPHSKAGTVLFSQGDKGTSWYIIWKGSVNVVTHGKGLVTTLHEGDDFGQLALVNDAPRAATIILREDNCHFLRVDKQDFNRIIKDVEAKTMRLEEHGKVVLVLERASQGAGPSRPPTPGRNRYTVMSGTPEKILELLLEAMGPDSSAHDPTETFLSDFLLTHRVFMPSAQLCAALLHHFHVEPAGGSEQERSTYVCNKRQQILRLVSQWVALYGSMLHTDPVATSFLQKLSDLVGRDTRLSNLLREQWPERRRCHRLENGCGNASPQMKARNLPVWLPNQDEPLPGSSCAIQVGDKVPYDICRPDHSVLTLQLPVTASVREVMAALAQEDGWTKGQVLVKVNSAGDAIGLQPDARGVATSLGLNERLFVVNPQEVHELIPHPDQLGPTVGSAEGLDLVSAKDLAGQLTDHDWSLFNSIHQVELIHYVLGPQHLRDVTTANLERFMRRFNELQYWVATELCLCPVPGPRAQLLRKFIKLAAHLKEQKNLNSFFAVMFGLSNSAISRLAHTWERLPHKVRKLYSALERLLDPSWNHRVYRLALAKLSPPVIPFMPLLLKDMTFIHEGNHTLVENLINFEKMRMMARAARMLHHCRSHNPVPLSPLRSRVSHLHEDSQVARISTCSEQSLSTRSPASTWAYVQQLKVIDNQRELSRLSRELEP

Row | SMILES | activity change, negative = inhibition | Potency
1 | O=C1Nc2ccc(I)cc2/C1=C/c1cc(Br)c(O)c(Br)c1 | – | 89.1 µM (active) and 79.4 µM (active) and inactive
2 | CCN1CCN(C(=O)c2sc3ncnc(NCC4CCCO4)c3c2C)CC1 (stereo not given) | 16.7% (inactive) | –
3 | C=C1c2cccc(O)c2C(O)=C2C(=O)[C@]3(O)C(O)=C(C(N)=O)C(=O)[C@@H](N(C)C)[C@@H]3[C@@H](O)[C@H]12 | – | 31.6 µM (active)
4 | N#C/C(=C\c1ccc(O)c(O)c1)C(=O)NCCc1ccccc1 | 47.2% [at 75.8 µM] (inactive) | –
5 | CCOc1nc2cccc(C(=O)O)c2n1Cc1ccc(-c2ccccc2-c2nn[nH]n2)cc1 | 9.91% (inactive) | –
6 | CCOc1cc(OCC)c(C(=O)CCC(=O)O)cc1OCC | 19.1% (inactive) | –
7 | Cc1ccccc1C(=O)NC(C)c1nnc2n1CCN(Cc1ccc(F)cc1)CC2 (stereo not given) | 11.9% (inactive) | –
8 | COc1ccc2[nH]cc(CCO)c2c1 | 4.85% (inactive) | –
9 | CCC1CN(CCNC(=O)c2cc(C(C)C)nn2C)Cc2cc(OC)ccc2O1 (stereo not given) | 4.19% (inactive) | –
10 | COc1cc(N)c(N)cc1OC | 22.6% (inactive) | –
11 | CC(=O)Oc1c2c(c3c(c1CC=C(C)C)O[C@@]14C(=CC5CC1C(C)(C)OC4(C/C=C(\C)C(=O)O)C5=O)C3=O)OC(C)(CCC=C(C)C)C=C2 (stereo not given in full) | – | 89.1 µM (active)
12 | Oc1c(Cl)cc(Cl)c(Cl)c1Cc1c(O)c(Cl)cc(Cl)c1Cl | – | 56.2 µM (active) and inactive
13 | Cc1ccc2c(c1)C(=O)[C@@]1(O)CCN(c3ccccc3)C1=N2 | -6.6% (inactive) | –
14 | CC(C)CCCC(C)C1CCC2C3CC=C4CC(=O)CC[C@@]4(C)C3CC[C@@]12C (stereo not given in full) | 15.4% (inactive) | –
15 | OCC1OC(n2cnc3c(=S)nc[nH]c32)C(O)C1O (stereo not given) | 12.5% (inactive) | –
16 | Fc1ccc(N2CCN(Cc3ccc4c(c3)CN(Cc3cccn3-c3cccnc3)CCO4)CC2)cc1 | – | inactive
17 | Oc1ccc(C2Oc3cc(O)cc(O)c3CC2O)cc1 (stereo not given) | 2.55% (inactive) | –
18 | Cc1cc(O)c(C=O)c(O)c1C(=O)O | -4.66% (inactive) | –
19 | Nc1ncnc2c1nc(Br)n2C1OC2COP(=O)(O)O[C@@H]2C1O (stereo not given in full) | – | 0.708 µM (active)
20 | CN1CCN(c2ncc3nc(-c4ccccc4)c(=O)n(CCC#N)c3n2)CC1 | 5.83% (inactive) | –
21 | C=C1c2cccc(O)c2C(O)=C2C(=O)[C@]3(O)C(O)=C(C(N)=O)C(=O)C(N(C)C)C3C(O)C12 (stereo not given in full) | 9.9% (inactive) | –
22 | Cc1c(C(=O)N(C)C(C)C)sc2ncnc(NCCCN3CCOCC3)c12 | 14.4% (inactive) | –
23 | S=C=Nc1ccc(N=C=S)cc1 | 17.2% (inactive) | –

Row | SMILES | activity change, negative = inhibition | Potency
24 | COc1ccccc1CNc1nc(-c2ccc(N(C)C)cc2)nc2ccccc12 | 12.9% (inactive) | –
25 | CCCc1c(OCCCOc2ccc(OCC(=O)O)cc2)ccc(C(C)=O)c1O | -6.37% [at 75.8 µM] (inactive) | –
26 | O=c1c(O)cc(C2Oc3cc(O)cc(O)c3CC2O)cc2c(C3Oc4cc(O)cc(O)c4CC3O)cc(O)c(O)c12 (stereo not given) | – | 39.8 µM (active)
27 | O=C(c1cnccn1)N1CCC2(CCCN(Cc3nccs3)C2)CC1 | 13.2% (inactive) | –
28 | CCCN1CCC(=O)N([C@H](CO)Cc2ccccc2)CC1 | 7.95% (inactive) | –
29 | CCCCCCCCCCC/C=C\C/C=C\CCCC(=O)O | -8.31% [at 15.3 µM] (inactive) | –
30 | CC(=O)OC1CCC2(C)C3=C(CCC2C1(C)C)[C@@]1(C)CCC(C(C)CCC=C(C)C)[C@@]1(C)CC3 (stereo not given in full) | -0.323% (inactive) | –
31 | CO[C@H]1C=CO[C@@]2(C)Oc3c(C)c(O)c4c(O)c(c(/C=N/N5CCN(C)CC5)c(O)c4c3C2=O)NC(=O)/C(C)=C\C=C[C@H](C)[C@H](O)[C@@H](C)[C@@H](O)[C@@H](C)[C@H](OC(C)=O)[C@@H]1C | – | 89.1 µM (active)
32 | O=C(NCc1cccnc1)[C@@H]1CC=C[C@@H]2CCN(Cc3ccc(Cl)c(Cl)c3)C(=O)[C@@H]21 | 0.262% (inactive) | –
33 | N#C/C(=C\c1c[nH]c2ccccc12)C(=O)c1ccc(O)c(O)c1 | 23.5% [at 75.8 µM] (inactive) | –
34 | COc1cc(CN2CCOc3ccc(CN4CCC(O)(c5cccnc5)CC4)cc3C2)cc(OC)c1 | 23% (inactive) | –
35 | COc1ccc(C(C)=O)cc1 | – | inactive
36 | Nc1ncnc2c1nc(Sc1ccc(Cl)cc1)n2[C@H]1OC2COP(=O)(O)O[C@@H]2C1O (stereo not given in full) | – | 0.316 µM (active)
37 | CC(C)c1ccc(CN2CCC3(CCC(CNC(=O)c4ccn(C)n4)O3)CC2)cc1 (stereo not given) | 19.7% (inactive) | –
38 | CCC(C(=O)NC(N)=O)c1ccccc1 (stereo not given) | 5.14% (inactive) | –
39 | COc1ccc(CN2CCC(n3cc(C(=O)N4CCCC4)nn3)CC2)c(OC)c1C | 13% (inactive) | –
40 | COc1cc(OC)c(/C=C/c2ccc3ccccc3n2)c(OC)c1 | 11.9% (inactive) | –
41 | CCc1oc2ccccc2c1C(=O)c1cc(I)c(O)c(I)c1 | – | 56.2 µM (active)
42 | CCc1cccc2c(C(O)c3c[nH]c4ccccc34)c[nH]c12 (stereo not given) | -21.8% (inactive) | –
43 | COC(=O)c1ccc(CN2CCOc3ccc(C(O)c4cccnc4)cc3C2)cc1 (stereo not given) | 8.76% (inactive) | –
44 | NC(C(=O)O)c1cc(O)cc(O)c1 (stereo not given) | 23.2% (inactive) | –
45 | Cc1ncc2c(c1CNC(=O)c1ccc3c(c1)OCO3)CCN(C(=O)c1cccc(-n3cccn3)c1)C2 | 6.43% (inactive) | –
